# Test results reported in PubChem BioAssay (NCATS).
# Records with an inconclusive call do not appear. Activity calls are given as the source filed them. The call rests on the fitted dose curve; in most records, active means well fitted curve in the direction sought with a large enough effect; inconclusive means small, poorly fitted or top-dose-only effect, or another doubt; inactive means no such curve, though single readings can be large; an effect the other way counts as inactive or inconclusive.
# Experiments:
# [1] = qHTS of pediatric cancer cell lines to identify multiple opportunities for drug repurposing: Primary screen for TC32 cells (AID 1347089); further: nearly all actives have a fitted effect of over 60% in size
# Outline: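 TC32 cells, 500-1,000/well in growth medium, compound-treated 48 h at 37 °C; viability from CellTiter-Glo luminescence. Primary screen: MIPE 11-point (0.78 nM–46 µM final), NPC 8-point (0.59 nM–46 µM final); confirmatory at 11-point dilutions.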
# [2] = qHTS of pediatric cancer cell lines to identify multiple opportunities for drug repurposing: Primary screen for DAOY cells (AID 1347090); further: nearly all actives have a fitted effect of over 55% in size
# Outline: (§1)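 Eight- or eleven-point concentration series, 48 h treatment at 37 degrees C in growth media; readout CellTiter-Glo luminescence. Potency and efficacy were taken from the concentration-response curves.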
# [3] = qHTS of pediatric cancer cell lines to identify multiple opportunities for drug repurposing: Primary screen for SJ-GBM2 cells (AID 1347091)
# Outline: as §1
# [4] = qHTS of pediatric cancer cell lines to identify multiple opportunities for drug repurposing: Primary screen for A673 cells (AID 1347092); further: nearly all actives have a fitted effect of over 45% in size
# Outline: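 A673 cells (500-1,000 cells/well) were treated 48 hours at 37 degrees C with compounds at 11-point (0.78 nM to 46 µM) or 8-point (0.59 nM to 46 µM) dilutions. Viability read by CellTiter-Glo luminescence; concentration-response curves fitted.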
# [5] = qHTS of pediatric cancer cell lines to identify multiple opportunities for drug repurposing: Primary screen for SK-N-MC cells (AID 1347093)
# Outline: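 Metabolically active cells were quantified by ATP-dependent luminescence (CellTiter-Glo, 15 min at room temperature) following 48 h treatment. Cells had been plated at 500-1,000 per well and settled for 5 h beforehand.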
# [6] = qHTS of pediatric cancer cell lines to identify multiple opportunities for drug repurposing: Primary screen for BT-37 cells (AID 1347094)
# Outline: (§2)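 500-1,000 cells/well; 5 h pre-incubation 37 °C/5% CO2; compound pinned; 48 h; CellTiter-Glo, 15 min RT; luminescence. MIPE 11-pt from 0.78 nM, NPC 8-pt from 0.59 nM final. Bortezomib 2.3 µM final as positive control.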
# [7] = qHTS of pediatric cancer cell lines to identify multiple opportunities for drug repurposing: Primary screen for NB-EBc1 cells (AID 1347095)
# Outline: as §2
# [8] = qHTS of pediatric cancer cell lines to identify multiple opportunities for drug repurposing: Primary screen for U-2 OS cells (AID 1347096); further: nearly all actives have a fitted effect of over 50% in size
# Outline: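 Cells (500-1,000/well) in growth media were settled 5 h at 37 degrees C, then given compounds for 48 h. Viability was read as CellTiter-Glo luminescence. Primary runs used MIPE at 11 points (0.78 nM-46 µM) and NPC at 8 points (0.59 nM-46 µM); follow-ups used 11 points.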
# [9] = qHTS of pediatric cancer cell lines to identify multiple opportunities for drug repurposing: Primary screen for Saos-2 cells (AID 1347097); further: nearly all actives have a fitted effect of over 40% in size
# Outline: as §2
# Potency means the concentration at half of the fitted maximal effect.
Compound,Potency [1],Potency [2],Potency [3],Potency [4],Potency [5],Potency [6],Potency [7],Potency [8],Potency [9]
CN1CCN(Cc2ccc(NC(=O)Nc3ccc(Oc4cc(NC(=O)C5CC5)ncn4)cc3)cc2C(F)(F)F)CC1,0.294 µM (active),0.59 µM (active),0.372 µM (active),0.148 µM (active),0.332 µM (active),0.544 µM (active),0.935 µM (active),inactive,0.59 µM (active)
COc1ccc(C=Cc2cc(OC)c(OC)c(OC)c2)cc1O,0.0004 µM (active),0.001 µM (active),0.001 µM (active),0.001 µM (active),0.001 µM (active),0.0137 µM (active),0.001 µM (active),inactive,0.935 µM (active)
CCN(CC)CCNC(=O)c1ccc2nc(-c3ccccc3)c(-c3ccc(CN4CCC(n5c(=O)[nH]c6ccccc65)CC4)cc3)nc2c1,18.6 µM (active),23.5 µM (active),16.6 µM (active),1.18 µM (active),2.64 µM (active),10.9 µM (active),,3.72 µM (active),6.62 µM (active)
Clc1cccc(-n2nnnc2NCc2ccccc2Oc2ccccn2)c1Cl,inactive,inactive,inactive,inactive,inactive,inactive,,inactive,
CC(O)C1C(=O)N2C(C(=O)O)=C(SC3CNC(C(=O)N(C)C)C3)C(C)C12 (stereo not drawn),inactive,inactive,inactive,inactive,inactive,inactive,,inactive,inactive
Cc1cc(Nc2cc(N3CCN(C)CC3)nc(C=Cc3ccccc3)n2)n[nH]1,6.02 µM (active),42.9 µM (active),13.6 µM (active),10.8 µM (active),1.52 µM (active),44.4 µM (active),4.29 µM (active),34 µM (active),3.03 µM (active)
Cc1ccc(CN2CCNCC2)cc1NC(=O)CNc1ccc(F)c(F)c1,inactive,inactive,,inactive,inactive,inactive,inactive,inactive,
C1=CCOCc2cc(ccc2OCCN2CCCC2)Nc2nccc(n2)-c2cccc(c2)OCC1,14.7 µM (active),14.8 µM (active),3.72 µM (active),2.35 µM (active),,12.2 µM (active),7.43 µM (active),inactive,5.26 µM (active)
C=C1C(=CC=C2CCCC3(C)[C@@H]([C@H](C)C=CC=CC(O)(CC)CC)CC[C@@H]23)C[C@@H](O)C[C@@H]1O (stereo partly drawn),inactive,23.5 µM (active),20.9 µM (active),18.7 µM (active),6.62 µM (active),,18.7 µM (active),,
CCOc1cc2ncc(C#N)c(Nc3ccc(F)c(Cl)c3)c2cc1NC(=O)C=CCN(C)C,18.6 µM (active),0.118 µM (active),0.935 µM (active),0.0296 µM (active),0.0469 µM (active),,9.35 µM (active),inactive,
Nc1ccn([C@@H]2O[C@H](CO)[C@H](O)C2(F)F)c(=O)n1,0.117 µM (active),1.87 µM (active),,0.0187 µM (active),1.32 µM (active),0.0306 µM (active),0.935 µM (active),inactive,3.72 µM (active)
O=C1CCC[C@@H]2[C@H]3CCC[N+]4([O-])CCC[C@@H](CN12)[C@@H]34 (stereo partly drawn),inactive,inactive,,inactive,inactive,inactive,inactive,inactive,
Clc1cccc(-c2nnnn2Cc2cccnc2)c1Cl,inactive,inactive,inactive,inactive,,inactive,,inactive,inactive
COc1ccc(CC2SC(=O)NC2=O)cc1C(=O)NCc1ccc(C(F)(F)F)cc1 (stereo not drawn),inactive,inactive,inactive,inactive,,inactive,,inactive,inactive
Cc1[nH]c2ccccc2c1CCNCc1ccc(C=CC(=O)NO)cc1,1.65 µM (active),0.469 µM (active),,0.148 µM (active),0.148 µM (active),0.273 µM (active),0.372 µM (active),0.469 µM (active),
Nc1nc(NCCNc2ncc(-n3ccnc3)c(-c3ccc(Cl)cc3Cl)n2)ccc1[N+](=O)[O-],inactive,14.8 µM (active),4.69 µM (active),9.35 µM (active),1.66 µM (active),,13.2 µM (active),,26.4 µM (active)
CC(C)(O)CCc1ccc(OCc2cc(-c3cccc(OC(F)F)c3)c3ncccc3c2)cc1,inactive,inactive,inactive,inactive,,inactive,inactive,inactive,inactive
Nc1ccccc1NC(=O)c1ccc(CNC(=O)OCc2cccnc2)cc1,8.29 µM (active),4.69 µM (active),,1.48 µM (active),0.0935 µM (active),3.85 µM (active),1.32 µM (active),1.87 µM (active),
C[C@]1(CO)CN(c2cc(C(=O)Nc3ccc4c(c3)-c3c(c(C(N)=O)nn3-c3ccc(F)cc3)CC4)c(Cl)cn2)C[C@@]1(C)CO,18.6 µM (active),11.8 µM (active),6.62 µM (active),9.35 µM (active),1.48 µM (active),5.44 µM (active),,,16.6 µM (active)
COc1ccc(-n2nc(C(N)=O)c3c2C(=O)N(c2ccc(N4CCCCC4=O)cc2)CC3)cc1,inactive,inactive,,9.35 µM (active),inactive,12.2 µM (active),inactive,inactive,inactive
COc1cccc(Nc2c(C(N)=O)cnc3c(C)cc(S(=O)(=O)c4cccc(C(=O)N(C)C)c4)cc23)c1,inactive,inactive,,inactive,6.45 µM (active),inactive,inactive,inactive,
OCc1ccc(-c2ccc(-c3ccc(CO)s3)o2)s1,inactive,9.35 µM (active),16.6 µM (active),0.148 µM (active),,inactive,14.8 µM (active),inactive,inactive
COC(=O)c1ccc2c(C(=Nc3ccc(N(C)C(=O)CN4CCN(C)CC4)cc3)c3ccccc3)c(O)[nH]c2c1,10.4 µM (active),0.59 µM (active),16.6 µM (active),0.296 µM (active),,3.85 µM (active),2.09 µM (active),,9.35 µM (active)
CC(C)c1cc(C(=O)N2Cc3ccc(CN4CCN(C)CC4)cc3C2)c(O)cc1O,1.04 µM (active),0.935 µM (active),0.372 µM (active),0.296 µM (active),0.332 µM (active),,0.132 µM (active),,0.935 µM (active)
Cn1c(CNc2ccc(C(=N)N)cc2)nc2cc(C(=O)N(CCC(=O)O)c3ccccn3)ccc21,inactive,inactive,inactive,,,inactive,inactive,inactive,inactive
O=C(O)[C@H](Cc1c[nH]c2ccccc12)N1C(=O)c2ccccc2C1=O,inactive,inactive,inactive,,48.1 µM (active),inactive,inactive,inactive,inactive
CC1(C)CCC(c2ccc(Cl)cc2)=C(CN2CCN(c3ccc(C(=O)NS(=O)(=O)c4ccc(N[C@H](CCN5CCOCC5)CSc5ccccc5)c(S(=O)(=O)C(F)(F)F)c4)cc3)CC2)C1,inactive,7.43 µM (active),,4.69 µM (active),0.0118 µM (active),13.7 µM (active),0.0187 µM (active),7.43 µM (active),4.18 µM (active)
